High-throughput results from PubChem.
CYP2C9 activ: human CYP2C9 activators, primary screen, biochemical, luminescence | recombinant CYP2C9, luciferin-H conversion; stronger effect = higher value; factor 1 = untreated enzyme, 0 = blocked | activation factor at 5 µM | 1.4% of 96,000 active | AID 1024, 2008;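 active = activation factor of 2 or more for CYP2C9 at a 5 µM dose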
EphB4 ephrin blk: EphB4-ephrin-B2 interaction antagonists, primary screen, biochemical, TNYL-RAW peptide probe, fluorescence polarization. Ephrin type-B receptor 4 (Homo sapiens), P54760. EphB4 LBD / TNYL-RAW-Alexa532 peptide. inhibition, % at 7 µM. 0.15% of 97,000 active. AID 720, 2007;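 active = inhibition above the screen-wide mean inhibition plus 3 SD, cut at about 15% in these data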
Target sequence (P54760 whole entry, looked up, the tested form may be a part): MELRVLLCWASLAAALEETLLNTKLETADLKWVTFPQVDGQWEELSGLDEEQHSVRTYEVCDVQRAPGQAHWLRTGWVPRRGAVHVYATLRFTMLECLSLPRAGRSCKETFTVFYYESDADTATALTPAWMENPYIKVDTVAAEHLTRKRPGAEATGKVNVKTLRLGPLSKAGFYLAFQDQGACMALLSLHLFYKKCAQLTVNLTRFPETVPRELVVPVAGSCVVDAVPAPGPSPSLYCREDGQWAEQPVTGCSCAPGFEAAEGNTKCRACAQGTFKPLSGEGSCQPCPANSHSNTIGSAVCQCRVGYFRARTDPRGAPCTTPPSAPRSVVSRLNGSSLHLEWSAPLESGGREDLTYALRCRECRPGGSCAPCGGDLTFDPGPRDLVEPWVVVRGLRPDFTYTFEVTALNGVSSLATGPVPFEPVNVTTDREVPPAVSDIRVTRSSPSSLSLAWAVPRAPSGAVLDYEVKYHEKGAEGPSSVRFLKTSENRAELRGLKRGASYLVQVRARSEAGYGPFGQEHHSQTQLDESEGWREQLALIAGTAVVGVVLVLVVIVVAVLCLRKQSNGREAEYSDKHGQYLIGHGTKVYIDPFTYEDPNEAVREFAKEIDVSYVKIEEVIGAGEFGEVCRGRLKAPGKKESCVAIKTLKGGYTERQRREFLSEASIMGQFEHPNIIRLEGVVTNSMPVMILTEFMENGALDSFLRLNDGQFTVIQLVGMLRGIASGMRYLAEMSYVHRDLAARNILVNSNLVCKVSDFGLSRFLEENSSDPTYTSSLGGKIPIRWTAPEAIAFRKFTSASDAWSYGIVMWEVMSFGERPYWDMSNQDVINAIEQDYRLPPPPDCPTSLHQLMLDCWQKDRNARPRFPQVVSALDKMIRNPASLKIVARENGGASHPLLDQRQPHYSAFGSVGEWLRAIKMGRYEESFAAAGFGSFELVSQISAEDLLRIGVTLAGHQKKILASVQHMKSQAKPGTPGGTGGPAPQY
CYP2C19 act: human CYP2C19 activators, primary screen, biochemical, luminescence; activation factor at 5 µM; 96,000 tested, under 10 active; recombinant CYP2C19, luciferin-H EGE luminescence; stronger effect = higher value; 0 = fully inhibited enzyme, 1 = untreated enzyme; Cytochrome P450 2C19 (Homo sapiens), P33261;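 active = activation factor of at least 2 at 5 µM in the primary screen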
CYP2C9 inhib: blockers of cytochrome P450 2C9 activity – biochemical, luminescence, ADME assay, primary screen. AID 777, 2007. inhibition, % at 5 µM. 20% of 96,000 active. P11712. CYP2C9 Supersomes, luciferin-H conversion;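 active = blocking of liver enzyme CYP2C9 beyond about 50% at 5 µM, limit read from the data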
CYP2C19 inh: blockers of cytochrome P450 2C19 activity – biochemical, luminescence, ADME assay, primary screen; P33261; CYP2C19 Supersomes, luciferin-H EGE luminescence, 30 min; inhibition, % at 5 µM; 21% of 96,000 active; AID 778, 2007;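 active = CYP2C19 inhibition above a set limit at 5 µM in the primary screen, cut at about 50% in these data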
Of the large screens only hits and unclear results are named; the others gave an inactive call. Hits are enriched below; roughly 27% of the tested compounds scored in any of these assays.

COc1ccc(CCNC(=O)COC(=O)c2ccc(Br)o2)cc1OC	CYP2C9 inhib 80, CYP2C19 inh 71
CCN1C=C(Cc2cccs2)C2=C(C1)C(c1cccs1)C(C#N)=C(N)O2 (stereo unspecified)	CYP2C9 inhib 56
Cc1cccc(N(C)C(=O)CCS(=O)(=O)c2cccc3nonc23)c1	CYP2C19 inh 94 (no result: EphB4 ephrin blk)
C=CCNC(=O)C(=O)c1cccn1-c1ccsc1C(=O)OC	CYP2C19 inh 93
S=C(Nc1ccccn1)c1ccccn1	CYP2C9 inhib 51, CYP2C19 inh 66
CCOc1cc(N2CCOCC2)c(OCC)cc1NC(=O)COc1ncnc2ccc(Br)cc12	none
CCOc1ccc2c(C)c(C)c(=O)oc2c1OCC	CYP2C9 activ 2.5, CYP2C19 inh 50.8
S=C1NC2=C(C(c3ccc(Br)cc3)N1)N1CCC2CC1 (stereo unspecified)	none
O=C(NCc1ccc(OC(F)(F)F)cc1)C12CN(Cc3ccccc3)CC1C(c1cccc([N+](=O)[O-])c1)=NO2 (stereo unspecified)	CYP2C9 inhib 57, CYP2C19 inh 76
COc1ccccc1NC(=O)c1ccc(COc2ccccc2OC)o1	CYP2C9 activ 2.8, CYP2C19 inh 58
CCn1c(NC(=O)c2ccc(C)cc2)c2ccccc2nc1=O	none
COc1ccc(CCN(Cc2cc3cc(C)ccc3[nH]c2=O)C(=O)N2CCCC2)cc1OC	CYP2C9 inhib 98 (no result: EphB4 ephrin blk)
O=C(NCCCCNC(=O)c1ccc(Cl)s1)c1ccc(Cl)s1	none (no result: CYP2C9 activ, CYP2C19 act, CYP2C9 inhib, CYP2C19 inh)
CCN(CC)c1ccc(/C=C(/C#N)c2nc3ccccc3[nH]2)c(OC(C)C)c1	CYP2C9 inhib 74
Cc1ccc(-c2cc(-c3ccccc3)c(C#N)c(N)n2)o1	none
COCCCn1c(SCC(=O)Nc2ccc(C(=O)OC)cc2)nc2ccccc2c1=O	CYP2C9 inhib 88, CYP2C19 inh 78
Cc1ccc(Cn2cc(SCC(=O)Nc3nccs3)c3ccccc32)cc1	CYP2C9 inhib 91.0
CCCCCOC(=O)C1=C(C)Nc2nnnn2C1c1ccccc1Cl (stereo unspecified)	none
O=C(CSc1ccccc1)NCc1ccco1	none (no result: CYP2C9 activ, CYP2C19 act, CYP2C9 inhib, CYP2C19 inh)
CC1=C(C(=O)Nc2ccccc2)C(c2ccc(N(C)C)cc2)NC(=O)N1 (stereo unspecified)	none
O=C(CSc1nnc(-c2ccccc2Br)o1)N1CCN(C(=O)c2ccco2)CC1	none
COc1cccc(/C=N/NC(=O)C(=O)NCc2cccnc2)c1	none
COC(=O)c1nc(-c2ccc(C)cc2)oc1N(C)C	CYP2C9 activ 2.4
CCCn1c(N2CCN(Cc3cccc(C)c3)CC2)nc2c1c(=O)[nH]c(=O)n2C	CYP2C19 inh 90.4
CCn1c(SCc2nc(-c3ccccc3)no2)nnc1-c1ccco1	none (no result: CYP2C9 activ, CYP2C19 act, CYP2C9 inhib, CYP2C19 inh)
c1ccc(CN(Cc2cccs2)C(c2cccs2)c2nnnn2C2CCCC2)cc1 (stereo unspecified)	none
O=C(CSc1nnc(-c2ccco2)o1)c1ccccc1	none
CCOC(=O)c1c(NC(=O)C(C)NCc2ccco2)sc2c1CCC(C)C2 (stereo unspecified)	none
Cc1c(Cl)cccc1-n1nnnc1-c1cccs1	CYP2C19 inh 96 (no result: EphB4 ephrin blk)
CCN(CC)c1nc(-c2cccc(OC)c2O)nc2ccccc12	none
COC(=O)c1ccc(C)c(NS(=O)(=O)c2ccc(C)c([N+](=O)[O-])c2)c1	CYP2C9 inhib 79.9, CYP2C19 inh 90.2
COCCCn1c(SCC(=O)N2CCCCC2C)nnc1-c1ccco1 (stereo unspecified)	none
COc1ccc(CN(Cc2nc3ccccc3c(=O)[nH]2)C(=O)NC2CCCCC2)cc1	none
CCCCN1CCc2c([nH]c3ccccc23)C1=O	none (no result: EphB4 ephrin blk)
COc1cccc(-c2nnc(SCC(=O)N3CC(C)CC(C)C3)o2)c1 (stereo unspecified)	CYP2C19 inh 65
O=C1CC(c2ccc(F)cc2)Cc2nc(N3CCc4ccccc43)ncc21 (stereo unspecified)	none (no result: EphB4 ephrin blk)
O=C(Nc1ccc(Cl)cc1)N1CCC(c2nc(-c3ccccc3Cl)no2)CC1	none
O=C(Cn1c(NCCCO)nc2ccccc21)c1cccc(Br)c1	CYP2C9 inhib 81.7, CYP2C19 inh 75.7
Cn1cccc1Cc1nnc(SCC(=O)Nc2cccc(F)c2)n1-c1ccc(F)cc1	none (no result: EphB4 ephrin blk)
COc1ccc(/C=C/C(=O)NCC(=O)N/N=C/c2cc(Br)ccc2OCc2ccccc2)cc1	CYP2C9 inhib 77.2
CCOc1ccc(CCNc2nc3c(c(=O)n(C)c(=O)n3C)n2CC)cc1OCC	none
COc1cc(Cc2cnc(N)nc2N)cc(OC)c1OC	none
O=S(=O)(/N=S1/CC=CCN1S(=O)(=O)c1ccccc1)c1ccccc1 (stereo unspecified)	CYP2C9 inhib 55
COCCCNC(=O)CC(NS(=O)(=O)c1ccc(Cl)cc1)c1ccc(OC)cc1 (stereo unspecified)	CYP2C19 inh 54.9
CCOc1cc(CNCCO)cc(Br)c1OCc1ccccc1Cl	CYP2C19 inh 55
CCOC(=O)c1c(NC(=O)c2nn(CC)cc2Br)sc(C)c1C	CYP2C9 inhib 76
Cc1occc1C(=O)Nc1ccc2c(c1)OCCO2	CYP2C19 inh 81.1
Cc1ccc(C(=O)COC(=O)c2cc(Cl)nc3ccccc23)cc1	CYP2C19 inh 65
CN(C)c1nc(-c2ccccc2)nc(-c2ccc(Cl)cc2)c1C#N	none
CCN(CC)c1ncnc2scc(C3COc4ccccc4O3)c12 (stereo unspecified)	none (no result: CYP2C9 activ, CYP2C19 act, CYP2C9 inhib, CYP2C19 inh)
O=C(CSc1nnc(Cc2cccs2)n1-c1ccc(Cl)cc1)NCc1ccc2c(c1)OCO2	CYP2C9 inhib 54
Cc1ccc2c(c1)[nH]c1c(N3CCN(Cc4ccccc4)CC3)ncnc12	CYP2C9 inhib 65
CN(C)C(=O)CN(C)S(=O)(=O)c1ccc(Cl)cc1	none
CN1CCc2c(sc3c2C(=O)NC(c2cn(Cc4ccccc4)c4ccccc24)N3)C1 (stereo unspecified)	CYP2C9 inhib 79.4, CYP2C19 inh 68.9
CCOC(=O)C1=C(C)Nc2nc(SCC)[nH]c(=O)c2C1c1ccncc1 (stereo unspecified)	CYP2C9 inhib 64, CYP2C19 inh 84
Cc1ccc(NC(=O)c2cc(S(=O)(=O)c3ccccc3)ccc2Cl)cc1	CYP2C9 inhib 73
COC(=O)c1ccc(Cn2cnc3c(sc4nc(N5CCOCC5)c5c(c43)CCCC5)c2=O)o1	CYP2C9 inhib 52.0 (no result: EphB4 ephrin blk)
CN1CCN(C(=O)CSc2nc(-c3cccs3)cc(-c3cccs3)c2C#N)CC1	CYP2C9 inhib 78, CYP2C19 inh 86 (no result: EphB4 ephrin blk)
O=C(O)C1CSC2c3ccccc3C(=O)N12 (stereo unspecified)	none
CCOc1cc(/C=C(/C#N)c2nc3ccccc3[nH]2)ccc1OCc1ccc(C(=O)O)o1	none (no result: CYP2C9 activ, CYP2C19 act, CYP2C9 inhib, CYP2C19 inh)
Cc1cc2c(=O)n(Cc3ccco3)c(SCC(=O)N3CCCc4ccccc43)nc2s1	CYP2C9 inhib 90
COc1ccc(CC(=O)OCC(=O)Nc2ncc(Cl)cc2Cl)cc1OC	CYP2C19 inh 51
COC(=O)[C@H](CCSC)NC(=O)Nc1ccc(C)cc1	CYP2C19 inh 60
